From PubChem BioAssay AID777 (Sanford-Burnham Center for Chemical Genomics, 2007)
Screen size: about 96,000 compounds; about 19,000 (20%) were called active.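 Rule for the calls: active = blocking of liver enzyme CYP2C9 beyond about 50% at 5 µM (limit read from the data); inactive = the rest.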 These entries were drawn from the full list.

target: Cytochrome P450 2C9 (Homo sapiens) (UniProt P11712); experiment: blockers of cytochrome P450 2C9 activity – biochemical, luminescence, ADME assay, primary screen (AID 777); settings: CYP2C9 Supersomes, luciferin-H conversion, at 5 µM, stronger effect = higher value
Sequence (P11712 whole entry, looked up): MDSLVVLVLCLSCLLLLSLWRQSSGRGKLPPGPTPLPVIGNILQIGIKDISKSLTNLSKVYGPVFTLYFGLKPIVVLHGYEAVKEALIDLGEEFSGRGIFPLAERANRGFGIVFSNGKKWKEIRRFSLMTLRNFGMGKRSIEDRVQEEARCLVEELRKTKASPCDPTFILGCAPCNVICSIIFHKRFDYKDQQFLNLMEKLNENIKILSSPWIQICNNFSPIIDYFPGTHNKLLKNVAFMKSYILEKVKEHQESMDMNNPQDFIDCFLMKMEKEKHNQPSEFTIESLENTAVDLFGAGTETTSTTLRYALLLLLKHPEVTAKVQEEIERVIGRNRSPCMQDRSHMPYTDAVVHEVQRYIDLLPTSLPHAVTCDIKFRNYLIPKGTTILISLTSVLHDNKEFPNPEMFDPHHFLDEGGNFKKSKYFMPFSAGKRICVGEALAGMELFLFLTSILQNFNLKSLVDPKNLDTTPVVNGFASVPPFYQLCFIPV

Compound	inhibition
CCCOc1ccc(-c2nc(N)n[nH]2)cc1	3.7% (inactive)
Cc1[nH]c(=O)c(C(=O)/C=C/c2ccccc2)c2c1CCCC2	-14.6% (inactive)
O=C(CN1CCOCC1)Nc1c(-c2ccccc2)c2cc(Br)ccc2[nH]c1=O	-15.8% (inactive)
CC1CN(c2cc(=O)n(-c3cccc(Br)c3)c(=O)[nH]2)CC(C)O1 (stereo unspecified)	-3.4% (inactive)
CCOc1ccccc1C1NC(=O)NC(C)=C1C(=O)OCc1ccco1 (stereo unspecified)	75.3% (active)
O=C(CN1CCN(S(=O)(=O)c2ccc(F)cc2)CC1)Nc1ccccc1F	40.4% (inactive)
CC(C)CCSc1ncnc2c1oc1nc3c(cc12)COC(C)(C)C3	55.7% (active)
COc1cc(/C=N\NC(=O)CNC(=O)c2cccc([N+](=O)[O-])c2)ccc1O	-11.8% (inactive)
CCOC(=O)C1=C(C)N=c2s/c(=C\C(=O)OC)c(=O)n2C1c1ccc(OC)cc1 (stereo unspecified)	6.6% (inactive)
CCN(CC(=O)Nc1ccccc1OC)C(=O)Cn1cnc2ccccc2c1=O	14.4% (inactive)
O=C(Cc1ncc(C(F)(F)F)cc1Cl)Nc1cccc(Br)c1	24.9% (inactive)
O=c1c2ccccc2oc2nc(C3CCCCC3)n(Cc3ccco3)c(=O)c12	20.1% (inactive)
COc1ccccc1CNC(=O)CCCNS(=O)(=O)c1cccc2nsnc12	-32.2% (inactive)
Cc1cccc(C)c1NC(=O)CCS(=O)(=O)c1cccc2nsnc12	-1% (inactive)
Cc1ccc(CNC(=O)CCCNC(=O)c2ccc(Cl)cc2)n1C	80.5% (active)
CCN(CC)C(=O)CSc1nnc(-c2ccc(S(=O)(=O)NCc3ccccc3Cl)cc2)o1	25.8% (inactive)
CCOc1ccc(-c2cn(S(=O)(=O)c3cccc4nsnc34)nc2N)cc1	62.6% (active)
COc1ccc(N2CCN(Cc3cc(=O)oc4ccc5ccccc5c34)CC2)cc1	22.6% (inactive)
CC1CC(c2ccccc2)n2nc(NC(=O)c3cccs3)nc2N1 (stereo unspecified)	0.9% (inactive)
C=CCn1c(COc2ccccc2F)nnc1SCC(=O)N1CC(=O)Nc2ccccc21	12.5% (inactive)
COc1cccc(NC(=O)c2nn(C34CC5CC(CC(C5)C3)C4)cc2[N+](=O)[O-])c1	11.2% (inactive)

Compound	inhibition
CN(CC(=O)Nc1cccc2c1CCCC2)S(=O)(=O)c1ccc(Cl)cc1	-18.4% (inactive)
CC(=O)Nc1cccc(/C(C)=N/NC(=O)c2ccccc2Cl)c1	0.2% (inactive)
CCCOc1ccc(CN(CCO)CCO)cc1C(=O)OC	10.6% (inactive)
O=C(c1ccccc1Oc1ccccc1)N1CCN(c2ccc(F)cc2)CC1	77% (active)
CCN(CC)C(=O)N1CCN(C(=O)c2ccc(C)cn2)CC1	-1% (inactive)
COc1ccc(CNC(=O)C2CCC(CNc3c(N4CCOCC4)c(=O)c3=O)CC2)cc1 (stereo unspecified)	-7.6% (inactive)
CCOC(=O)c1c(C2CC2)csc1NC(=O)CSCc1c(C)noc1C	65% (active)
O=C(COC(=O)CCC(=O)c1cccs1)NCc1ccco1	2.9% (inactive)
Cc1nc2ncnn2c(C)c1CCC(=O)N1CCN(C(=O)c2ccco2)CC1	-8.6% (inactive)
O=C(O)c1cscn1	-3.7% (inactive)
O=C(Nc1cc(C(F)(F)F)ccc1Cl)c1cc2nc3c(c(C(F)(F)F)n2n1)CCCC3	-42.8% (inactive)
CCOC(=O)C1=NNC2(c3ccc(Cl)cc3)C(=O)N(c3cc(C)cc(C)c3)C(=O)C12 (stereo unspecified)	64.1% (active)
Cc1ccc2nc(NCCCNC(=O)c3cnccn3)c(C#N)cc2c1	2.7% (inactive)
CCCCNC(=O)CCn1c(=S)[nH]c2cc3c(cc2c1=O)OCO3	36.3% (inactive)
Cc1ccc(C(=O)N2CCN(C3CCCCC3)CC2)s1	25.8% (inactive)
O=C(O)c1cccc2c1C(=O)N(C1CCCCC1)C2	-13.9% (inactive)
Cc1cc(Cl)c(S(=O)(=O)NCCC(=O)O)cc1OCC(N)=O	-23.5% (inactive)
CCCCN1C(=O)/C(=C2/C=CC=CN2C)SC1=S	-5% (inactive)
COc1ccccc1CNC(=O)C1CCN(c2nc3ccccc3o2)CC1	-3.9% (inactive)
Cc1ccc(NC(=S)Nc2ncccc2C)c(C)c1	-26.1% (inactive)
C=C1c2cc(CC)ccc2NC(=O)N1c1ccc(C)cc1	10.6% (inactive)

Compound	inhibition
Cn1nc(-c2ccccc2)c(-c2nc(-c3ccc(Cl)cc3)no2)c1Cl	0.9% (inactive)
CC(C)OC(=O)c1sc2nc3c(cc2c1N)C(=O)CCC3	19.5% (inactive)
CC(OC(=O)CN1C(=O)C2CCCCC2C1=O)C(=O)Nc1ncc(Cl)cc1Cl (stereo unspecified)	-1.7% (inactive)
Cc1nc([N+](=O)[O-])nn1C12CC3CC(CC(Br)(C3)C1)C2	18.8% (inactive)
Nc1ccccc1SCc1cc([N+](=O)[O-])cc2c1OCOC2	53.9% (active)
Cn1c(=O)n(C)c2cc(C(=O)Nc3ccc4c(c3)OCO4)ccc21	-11.4% (inactive)
COc1ccc(C2=NOC(C(=O)NCc3ccco3)C2)cc1OC (stereo unspecified)	-31.2% (inactive)
O=C1c2ccccc2C(Nc2ccc3c(c2)OCCO3)N1Cc1ccco1 (stereo unspecified)	64% (active)
CCC(C)(C)n1nnnc1C(c1cccs1)N1CCN(Cc2ccccc2)CC1 (stereo unspecified)	43.4% (inactive)
CCOC(=O)c1c(NC(=O)CSc2nnc(Cc3csc(N)n3)n2C)sc(C)c1C	30.2% (inactive)
COc1ccc(C2=NO[C@@H]3C(=O)N(Cc4ccccc4)C(=O)[C@H]23)cc1OC	47% (inactive)
C/C(=N/NC(=O)c1ccc(NC(=O)c2ccc(F)cc2)cc1)c1ccccc1	3.1% (inactive)
COCCN1C(=O)c2oc3c(C)cc(C)cc3c(=O)c2C1c1cccc(O)c1 (stereo unspecified)	98.6% (active)
Cc1cccc(C)c1-n1c(C)cc(/C=C2\C(=O)NN(c3ccccc3)C2=O)c1C	41.5% (inactive)
CC(C)C1N=C2c3ccccc3N=C(SCC(=O)c3ccc(O)c(O)c3)N2C1=O (stereo unspecified)	51.3% (active)
CCN(CC)P(=O)(C(NC(=O)OC)C(F)(F)C(F)(F)C(F)(F)C(F)F)N(CC)CC (stereo unspecified)	21% (inactive)
Cc1ccc2nc(S(=O)(=O)O)[nH]c2c1	-11.8% (inactive)
O=S(=O)(NCc1ccccn1)c1ccc(F)cc1	-1.3% (inactive)
COc1ccc(C2CC(c3ccc(C)cc3)Nc3ncnn32)cc1 (stereo unspecified)	65.4% (active)
Cc1ccc(-n2nc(N)c3c(=O)oc(N(C)C)nc32)cc1	11.3% (inactive)
COc1ccc(-c2cc3n(n2)CCc2nc4ccccc4n2-3)cc1	-8.6% (inactive)

Compound	inhibition
COc1ccc(C(C)=O)cc1CN1C(=O)NC2(CCCCC2C)C1=O (stereo unspecified)	9.5% (inactive)
O=C(CS(=O)(=O)c1cn(Cc2ccc(Cl)cc2)c2ccccc12)N1CCOCC1	41% (inactive)
Cc1cccc2cc(CN(Cc3cccs3)C(c3nnnn3C3CCCC3)C(C)C)c(=O)[nH]c12 (stereo unspecified)	-38.3% (inactive)
CC1(C)CC(O)C(CCC(O)c2ccccc2)C(C)(C)N1 (stereo unspecified)	-1.7% (inactive)
O=C(O)CCC(=O)N(Cc1ccco1)c1nc(-c2ccccc2)cs1	5.2% (inactive)
CCCN1Cc2cccc(C(=O)Nc3ccc(S(=O)(=O)N4CCCCCC4)cc3)c2C1=O	38% (inactive)
CC(C)(C)c1cc2cccnc2n1Cc1ccccc1	0.7% (inactive)
O=c1c2cc3c(=O)n(CC4CCCO4)c(=O)c3cc2c(=O)n1CC1CCCO1 (stereo unspecified)	3.8% (inactive)
CCOC(=O)Cc1c(C)nc2c(C#N)c(C)nn2c1C	-3.2% (inactive)
COc1ccc(NC(=O)CSc2nc(NS(=O)(=O)c3ccc(C)cc3)cc(=O)[nH]2)cc1	91.7% (active)
COc1ccccc1N1CCN(C(=O)c2c(-c3c(Cl)cccc3Cl)noc2C)CC1	88% (active)
CCn1nnc(NC(=O)c2c(OC)cccc2OC)n1	-11.4% (inactive)
Cn1cc(S(=O)(=O)N2CCC(Cc3ccccc3)CC2)c(=O)n(C)c1=O	23.7% (inactive)
CC1(C)CCCC2=C1CC1C(=O)N(c3ccccc3)C(=O)C1C2 (stereo unspecified)	90.7% (active)
O=c1[nH]c2c(c(=O)n1Cc1ccccc1)CCC2	-27.1% (inactive)
O=C(NCCCN1CCN(C2CCCCC2)CC1)Nc1ccccc1C(F)(F)F	0.7% (inactive)
CCCS(=O)(=O)N1CCC(C(=O)NCCc2ccc(OC)c(OC)c2)CC1	-5.4% (inactive)
O=C(CSc1nc2ccccc2o1)N1CCN(c2ccccc2)CC1	29.7% (inactive)
